Measured values: PubChem BioAssay
Activity calls are given as the source filed them.

Key:
[1] = test system: Plasmodium falciparum Sir2 (PF13_0152, Sir2A); test: Plasmodium falciparum Sir2A binding compounds – biochemical, small-molecule microarray, 635 nm fluorescence, primary screen (AID 1098); details: fluorescence 635 nm, higher = more signal;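 further: score merges spot fluorescence intensity with its signal-to-noise ratio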
[2] = probe aDKK1 binding to arrayed compounds – biochemical, biotinylated probe, 635/667 nm fluorescence, primary screen (AID 1099); details: small-molecule microarray, higher = more signal;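 further: score merges 667nm spot fluorescence with signal to noise across triplicate slides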
[3] = probe aCHRDL2 binding to arrayed compounds – biochemical, biotinylated probe, 635/667 nm fluorescence, primary screen (AID 1100); details: small-molecule microarray, higher = more signal
[4] = change in splice reporter luminescence, either direction, cell-based, HEK293, spliceosome inhibition project, primary screen (AID 1101); details: HEK293 splicing luciferase reporter, 24 h, higher = more signal, called active from +8 up or from −8 down;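 further: HEK293 cells carrying a splicing-competent luciferase reporter gene; test concentration not given here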
[5] = molecular target: Fibroblast growth factor 10 (Homo sapiens) (UniProt O15520); test: compounds binding fibroblast growth factor 10 – biochemical, small-molecule microarray, 635 nm fluorescence, primary screen (AID 1102); details: FGF10 binding, fluorescence 635 nm, higher = more signal
Fibroblast growth factor 10 (Homo sapiens), sequence (O15520 whole entry, looked up): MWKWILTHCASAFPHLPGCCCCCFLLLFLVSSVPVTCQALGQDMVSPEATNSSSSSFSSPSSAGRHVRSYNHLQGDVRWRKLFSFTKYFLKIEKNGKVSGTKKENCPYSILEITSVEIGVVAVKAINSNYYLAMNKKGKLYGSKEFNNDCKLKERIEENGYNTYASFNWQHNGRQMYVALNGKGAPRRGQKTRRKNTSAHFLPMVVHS

[6] = test system: glycogen synthase kinase-3 (GSK3A per assay name; protocol says GSK3B); test: compounds binding glycogen synthase kinase-3 – biochemical, small-molecule microarray, 635 nm fluorescence, GSK3A, primary screen (AID 1103); details: fluorescence 635 nm, higher = more signal; further: the record names both GSK3A and GSK3B
[7] = molecular target: Epidermal growth factor receptor (Homo sapiens) (UniProt P00533); test: compounds binding epidermal growth factor receptor – biochemical, small-molecule microarray, 635 nm fluorescence, primary screen (AID 1104); details: EGFR binding, higher = more signal;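 further: score merges 667 nm emission intensity with spot signal to noise over triplicate slides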
Epidermal growth factor receptor (Homo sapiens), sequence (P00533 whole entry, looked up): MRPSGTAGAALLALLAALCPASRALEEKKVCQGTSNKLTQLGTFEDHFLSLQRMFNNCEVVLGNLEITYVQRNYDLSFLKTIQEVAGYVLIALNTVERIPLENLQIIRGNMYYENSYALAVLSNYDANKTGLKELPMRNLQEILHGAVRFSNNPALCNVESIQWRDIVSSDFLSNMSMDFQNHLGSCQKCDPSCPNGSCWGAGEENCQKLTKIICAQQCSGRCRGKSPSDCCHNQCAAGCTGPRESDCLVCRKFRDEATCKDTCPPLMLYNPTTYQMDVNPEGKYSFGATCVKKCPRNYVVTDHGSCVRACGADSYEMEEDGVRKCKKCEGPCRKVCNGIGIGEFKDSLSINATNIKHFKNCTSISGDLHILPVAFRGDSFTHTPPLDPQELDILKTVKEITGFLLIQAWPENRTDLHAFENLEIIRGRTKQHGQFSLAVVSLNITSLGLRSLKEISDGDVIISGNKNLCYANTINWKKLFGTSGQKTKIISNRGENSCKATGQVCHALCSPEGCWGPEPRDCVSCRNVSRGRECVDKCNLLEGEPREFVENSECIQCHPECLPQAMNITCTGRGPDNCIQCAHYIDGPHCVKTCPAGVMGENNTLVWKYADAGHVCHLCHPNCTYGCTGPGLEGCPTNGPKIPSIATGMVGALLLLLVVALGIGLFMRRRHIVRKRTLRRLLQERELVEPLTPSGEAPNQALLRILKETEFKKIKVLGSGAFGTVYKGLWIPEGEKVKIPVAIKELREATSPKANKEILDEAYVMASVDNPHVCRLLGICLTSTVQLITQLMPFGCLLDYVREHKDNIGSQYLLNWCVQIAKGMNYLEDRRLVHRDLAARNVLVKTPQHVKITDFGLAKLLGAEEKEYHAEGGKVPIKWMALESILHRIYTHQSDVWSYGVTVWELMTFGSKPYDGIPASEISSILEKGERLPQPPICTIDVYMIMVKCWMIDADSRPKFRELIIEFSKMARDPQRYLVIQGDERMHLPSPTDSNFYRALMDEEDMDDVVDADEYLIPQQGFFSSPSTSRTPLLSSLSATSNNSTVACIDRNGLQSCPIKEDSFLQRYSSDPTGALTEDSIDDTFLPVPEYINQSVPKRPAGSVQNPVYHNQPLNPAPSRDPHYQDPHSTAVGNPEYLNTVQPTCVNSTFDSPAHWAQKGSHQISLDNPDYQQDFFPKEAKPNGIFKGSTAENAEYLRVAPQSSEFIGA

[8] = molecular target: Follistatin-related protein 3 (Homo sapiens) (UniProt O95633); test: compounds binding follistatin-related protein 3 – biochemical, small-molecule microarray, 635 nm fluorescence, primary screen (AID 1105); details: FSTL3 binding, higher = more signal;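 further: score merges emission near 667 nm and signal to noise per printed spot across three slides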
Follistatin-related protein 3 (Homo sapiens), sequence (O95633 whole entry, looked up): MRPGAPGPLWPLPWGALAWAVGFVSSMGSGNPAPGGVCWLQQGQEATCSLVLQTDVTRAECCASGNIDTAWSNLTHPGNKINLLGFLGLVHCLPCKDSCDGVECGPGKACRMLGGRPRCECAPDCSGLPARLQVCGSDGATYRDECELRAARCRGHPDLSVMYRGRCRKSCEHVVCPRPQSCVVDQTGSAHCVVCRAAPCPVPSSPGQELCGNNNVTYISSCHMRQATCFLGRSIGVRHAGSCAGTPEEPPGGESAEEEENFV

[9] = molecular target: Dickkopf-related protein 1 (Homo sapiens) (UniProt O94907); test: small molecules binding DKK1 protein – biochemical, small-molecule microarray, 635 nm fluorescence scan, primary screen (AID 1106); details: higher = more signal;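 further: score merges emission near 667 nm with signal to noise over three replicate slides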
Dickkopf-related protein 1 (Homo sapiens), sequence (O94907 whole entry, looked up): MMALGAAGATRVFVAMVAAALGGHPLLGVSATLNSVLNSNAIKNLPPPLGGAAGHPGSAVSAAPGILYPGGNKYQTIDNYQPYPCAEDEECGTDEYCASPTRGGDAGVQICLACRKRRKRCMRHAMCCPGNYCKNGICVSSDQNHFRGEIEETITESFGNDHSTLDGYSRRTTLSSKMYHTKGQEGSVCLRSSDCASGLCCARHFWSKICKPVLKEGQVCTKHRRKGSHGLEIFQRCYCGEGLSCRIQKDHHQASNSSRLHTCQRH

[10] = test system: Inhibin beta A chain (activin A); test: small molecules binding activin A – biochemical, small-molecule microarray, 635 nm fluorescence scan, primary screen (AID 1107); details: INHBA, higher = more signal;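 further: mouse activin A protein probed at 4.33 µg/mL on printed slides; score merges bound-protein fluorescence near 667 nm with spot signal-to-noise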
[11] = test system: Human papillomavirus type 1a protein E7 (residues 44-93); test: small molecules binding HPV E7 44-93 – biochemical, small-molecule microarray, residues 44-93, 635 nm fluorescence, primary screen (AID 1108); details: fluorescence 635 nm, higher = more signal;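 further: E7 fragment applied at 1 µg/mL in TBST for 1 h at 4 C; score combines spot fluorescence with its signal to noise ratio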
[12] = hepatitis C replication reporter changes, two-sided – Huh7 cells, luciferase reporter, HCV replication inhibitor project, primary screen (AID 1109); details: Huh7 HCV replicon luciferase reporter, 48 h; higher = more signal;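 further: huh7 hepatoma cells harbouring a luciferase neomycin HCV replicon reporter; luciferase luminescence as measure of HCV replicon replication; test concentration not given here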
[13] = molecular target: Left-right determination factor 2 (Homo sapiens) (UniProt O00292); test: small molecules binding LEFTY2 protein – biochemical, small-molecule microarray, 635 nm fluorescence scan, primary screen (AID 1110); details: higher = more signal
Left-right determination factor 2 (Homo sapiens), sequence (O00292 whole entry, looked up): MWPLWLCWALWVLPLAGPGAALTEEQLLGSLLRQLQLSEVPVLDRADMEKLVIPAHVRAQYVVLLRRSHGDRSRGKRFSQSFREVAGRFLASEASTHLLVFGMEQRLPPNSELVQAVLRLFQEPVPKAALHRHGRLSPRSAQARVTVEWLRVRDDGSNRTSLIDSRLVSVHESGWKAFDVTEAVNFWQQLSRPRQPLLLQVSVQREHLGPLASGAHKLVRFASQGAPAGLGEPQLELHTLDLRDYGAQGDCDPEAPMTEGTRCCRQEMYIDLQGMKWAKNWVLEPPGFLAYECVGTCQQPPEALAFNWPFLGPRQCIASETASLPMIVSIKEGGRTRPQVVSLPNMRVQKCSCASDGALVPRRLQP

[14] = molecular target: Calmodulin-1 (Homo sapiens) (UniProt P0DP23); test: small molecules binding calmodulin-1 with EGTA – biochemical, small-molecule microarray, Cy5-labelled CALM1, profiling panel (AID 1111); details: Cy5-CALM1 binding fluorescence, higher = more signal;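 further: labelled calmodulin applied in Tris saline Tween buffer holding calcium plus EGTA and DTT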
[15] = molecular target: Calmodulin-1 (Homo sapiens) (UniProt P0DP23); test: small molecules binding Ca-loaded calmodulin-1 – biochemical, small-molecule microarray, Cy5-labelled CALM1, plus calcium, artefact control for SMM control-protein annotation, profiling panel (AID 1112); details: Cy5-CALM1 binding fluorescence, higher = more signal;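 further: score merges spot fluorescence with signal to noise from triplicate slides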
[16] = probe aWnt5a binding to arrayed compounds – biochemical, biotinylated probe, 635/667 nm fluorescence, primary screen (AID 1113); details: small-molecule microarray, higher = more signal;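 further: score merges 667 nm fluorescence intensity with signal-to-noise per printed feature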
[17] = probe aShh binding to arrayed compounds – biochemical, biotinylated probe, 635/667 nm fluorescence, primary screen (AID 1114); details: small-molecule microarray, higher = more signal;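 further: probe is biotin-labelled aShh protein from a stem cell growth factor screen; measures binding of labelled protein to compounds printed on the slide; score merges feature fluorescence at 667 nm with signal-to-noise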
[18] = probe aNog binding to arrayed compounds – biochemical, biotinylated probe, 635/667 nm fluorescence, primary screen (AID 1115); details: small-molecule microarray, higher = more signal;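 further: probe is biotinylated aNog protein used at 0.15 µg/mL for 1 h at 4 C; z-score combines 667 nm fluorescence of each spot with its signal to noise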
[19] = molecular target: Torsin-1A-interacting protein 1 (Homo sapiens) (UniProt Q5JTV8); test: compound microarray binding of lysate hLAP1 – cell lysate, small-molecule microarray, COS7 lysate, 635/667 nm fluorescence, primary screen (AID 1116); details: 635 nm fluorescence, higher = more signal
Torsin-1A-interacting protein 1 (Homo sapiens), sequence (Q5JTV8 whole entry, looked up): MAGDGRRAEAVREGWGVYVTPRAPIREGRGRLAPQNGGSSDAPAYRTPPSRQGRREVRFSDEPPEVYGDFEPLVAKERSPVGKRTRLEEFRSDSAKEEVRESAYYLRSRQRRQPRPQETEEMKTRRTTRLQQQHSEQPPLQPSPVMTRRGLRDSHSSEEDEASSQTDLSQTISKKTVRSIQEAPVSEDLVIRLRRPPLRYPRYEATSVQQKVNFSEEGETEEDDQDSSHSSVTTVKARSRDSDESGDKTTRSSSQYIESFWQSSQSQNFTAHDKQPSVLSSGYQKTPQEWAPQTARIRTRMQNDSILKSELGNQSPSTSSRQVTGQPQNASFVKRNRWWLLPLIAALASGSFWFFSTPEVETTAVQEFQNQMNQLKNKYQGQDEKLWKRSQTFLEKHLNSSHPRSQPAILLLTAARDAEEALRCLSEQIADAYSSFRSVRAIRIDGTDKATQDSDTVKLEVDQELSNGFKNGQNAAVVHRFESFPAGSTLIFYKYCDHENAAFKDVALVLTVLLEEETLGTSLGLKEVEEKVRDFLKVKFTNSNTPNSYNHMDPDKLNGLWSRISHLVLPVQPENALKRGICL

[20] = molecular target: Alpha-bungarotoxin (Bungarus multicinctus) (UniProt P60615); test: compounds binding labelled alpha-BTX control protein – biochemical, small-molecule microarray, Alexa647 label, 635/667 nm fluorescence, artefact control for SMM control protein annotation, profiling panel (AID 1117); details: alpha-BTX-A647 binding fluorescence, higher = more signal
Alpha-bungarotoxin (Bungarus multicinctus), sequence (P60615 whole entry, looked up): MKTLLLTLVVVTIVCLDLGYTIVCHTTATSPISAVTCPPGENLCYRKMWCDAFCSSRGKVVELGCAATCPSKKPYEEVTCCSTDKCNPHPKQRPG

SMILES	composite z-score [1]	composite z-score [2]	composite z-score [3]	z-score [4]	composite z-score [5]	composite z-score [6]	composite z-score [7]	composite z-score [8]	composite z-score [9]	composite z-score [10]	composite z-score [11]	z-score [12]	composite z-score [13]	composite z-score [14]	composite z-score [15]	composite z-score [16]	composite z-score [17]	composite z-score [18]	composite z-score [19]	composite z-score [20]
O=C(NC1CC1)[C@@H]1c2ccccc2C(=O)N(Cc2ccccc2Cl)[C@H]1c1ccc(CO)cc1	0.814	0.893	1.02	-0.544 (inactive)	0.474	1.24	0.186	0.654	0.63	1.17	0.791	-2.09	0.697	1.08	0.287	-0.0765	-0.138	0.233	1.46	0.759
CC1CC/C=C\[C@H]2OC34C=CCN(C(C)(C)C)C(=O)[C@H]3N(CCO)C(=O)[C@@H]4C2C(=O)O1 (stereo not given in full)	-0.103	-0.404	0.51	0.851 (inactive)	-0.98	-0.496	-1.33	-0.755	-0.739	-0.0663	-0.432	-0.106	-1.66	-1.34	-0.746	-0.224	-0.372	0.489	-1.25	-0.153
[N-]=[N+]=NCc1ccccc1C[C@]1(C(N)=O)COC(c2ccc(OCCCO)cc2)=N1	0.806	1.13	1.36	-1.52 (inactive)	0.23	0.812	-1.04	-0.0511	-0.2	0.636	0.202	-0.17	-0.993	2.01	1.2	-0.0286	-0.0441	-0.169	2.59	1.58
COc1ccc([Si](C)(C)[C@H]2[C@H](CC(=O)N3Cc4ccccc4C[C@H]3CO)O[C@@]3(C(=O)N(Cc4cccc(N5CCC5=O)c4)c4ccccc43)[C@@H]2C)cc1	1.31	-0.293	-0.325	-0.205 (inactive)	1.05	0.716	1.19	1.42	1.26	0.962	1.37	-3.58	0.903	-0.293	-1.02	-0.0425	0.2	0.0308	0.626	-0.0509
NC(=O)NCC#Cc1ccc2c(c1)[C@]1(C(=O)N2)[C@H](C(N)=O)[C@H]2C(=O)O[C@H](c3ccccc3)[C@H](c3ccccc3)N2[C@@H]1c1ccc(O)cc1	1.51	-0.912	-0.142	-0.712 (inactive)	0.353	-0.348	-0.858	-0.0676	-1.27	0.778	0.502	0.408	-1.13	0.721	0.562	0.726	0.42	2.39	3.44	2.12
CCCc1cc2c(n1Cc1cc(F)cc(F)c1)C(C)C1CN(C(=O)c3ccccc3)C(C)(C(=O)OC)C21 (stereo not given)	1.01	1.28	1.33	-3.1 (inactive)	1.21	1.07	0.0159	0.899	0.215	1.27	1.35	-2.24	0.225	2.31	0.813	0.36	-0.148	0.363	2.6	2.34
C=CCOC(=O)[C@H]1[C@@H]2C(=O)O[C@@H](c3ccccc3)[C@@H](c3ccccc3)N2[C@@H](c2ccc(OCCOC(=O)[C@H]3C[C@H]4C(=O)N[C@@H](CCCC[N+](C)(C)C)C(=O)N4[C@H]3c3ccc(O)cc3)cc2)[C@]12C(=O)Nc1ccc(I)cc12	1.48	0.177	-0.228	1.2 (inactive)	0.332	0.86	0.0741	0.803	1.41	0.225	0.756	-0.537	0.853	-0.421	-0.0782	0.0549	1.11	1.86	0.218	0.659
